Laboratory results taken from PubChem BioAssay AID1259343 (VanderVen Lab, College of Veterinary Medicine, Cornell …, 2017).
The campaign covered roughly 6,200 compounds. About 2,900 (47%) were called active. The set was probably picked from earlier hits. This is one part of the list. A number with no mark means an inactive call. Cut-off read from the data, not from the text of the source: active = inhibition above about 50%; inactive = the rest.

Assay: Mycobacterium tuberculosis growth inhibition, primary screen (AID 1259343)
Conditions: inhibition: at 10 µM, stronger effect = higher value; outcome: 10 uM

Structure (SMILES) | inhibition
O=C(CCc1ccc(O)cc1)N1CCOC(c2ccc(Cl)cc2)C1 (stereo not drawn) | 19.6%
COc1c(-c2coc3cc4c(cc3c2=O)CC(OC(C)=O)C(C)(C)O4)ccc2c1C=CC(C)(C)O2 (stereo not drawn) | 77.7% (active)
S=C(NCC1CCCCC1)Nc1ccccc1Cl | 89.6% (active)
Cc1nc2sc3c(c2c(=O)n1NC(=S)NC(=O)C12CC4CC(CC(C4)C1)C2)CCCC3 | 67.3% (active)
Cc1cc(C)c(C#N)c(N2CCN(Cc3ccc(Cl)cc3)CC2)n1 | 47.2%
O=C(Nc1ncccc1OC(F)F)c1cncc(Br)c1 | 89.3% (active)
CN(C)c1cccc(C(=O)NCC2COc3ccccc3C2)c1 (stereo not drawn) | 13.6%
COc1cccc(C=CC(=O)c2ccc(Cl)c(Cl)c2)c1OC | 44.5%
Cc1cccc(C(=O)N2N=C(c3ccccc3)CC2(O)C(F)(F)F)c1O (stereo not drawn) | 49.1%
CC(=O)Nc1ccc(OCc2cccc(F)c2)c(Cl)c1 | 85.1% (active)
CC(C)c1ccc(-n2nnnc2SC(C)c2nnc(-c3ccc([N+](=O)[O-])cc3)o2)cc1 (stereo not drawn) | 18.5%
c1cnc2c(c1)ccc1cccnc12 | 95.2% (active)
O=C(Oc1ccccc1C(=O)O)c1ccccc1O | inactive
O=C(CN1CCCc2cccc(F)c21)Nc1cccc(F)c1 | 2.21%
Cc1cc(=O)n2[nH]c(C(F)(F)F)c(-c3ccc(Cl)cc3)c2n1 | 61.6% (active)
CC(=O)Nc1cc(C)nn1-c1nc(C)c(C)c(=O)[nH]1 | 101% (active)
O=C(NNC1c2ccccc2-c2ccccc21)c1ccccc1 | 32.6%
CN(Cc1ccccc1)c1ncnc(Oc2ccc3c(c2)OCO3)c1N | 28%
CS(=O)(=O)NCc1ccc(Oc2ccccc2F)c(F)c1 | 1.57%
CCN(CC)c1ccc(/C=C2\SC(=S)N(NC(=O)c3ccc(OC)cc3)C2=O)cc1 | 8.8%
CC(C)(Cc1c[nH]c2ccc(Cl)cc12)NCCOc1ccccc1OCC1CC1 | 46.8%
Cc1cc(NC(=O)C2c3ccccc3Oc3ccccc32)n(-c2nc3c(c(=O)[nH]2)CCC3)n1 | -27.3%
CC(C)CSc1nnc(Nc2ccc(C(C)C)cc2)s1 | 92.2% (active)
CCCc1cc(NC)n2nc(C)c(-c3ccccc3)c2n1 | 95.4% (active)
CN(C)c1cc(-c2noc(Cc3ccccc3Cl)n2)ccn1 | 67% (active)

Structure (SMILES) | inhibition
CCN(CC)c1ccc(-c2n[nH]c(=S)o2)cc1 | -4.83%
O=c1[nH]c(=S)[nH]c(O)c1N=Nc1ccc2c(c1)OCCO2 | 38.2%
Cc1ccc(-c2nc(C)sc2CC(=O)NC(C)C2CC2)cc1 (stereo not drawn) | 33.3%
Cc1ccccc1CON=Cc1cccc([N+](=O)[O-])c1 | 54.1% (active)
COc1ccc2nc(-n3nc(C)cc3NC(C)=O)sc2c1 | 86% (active)
N#Cc1ccc(CNc2ccccc2Br)cc1 | 49.2%
COc1ccc(C(=O)Nc2cnn(C(C)(C)C)c2)c(O)c1 | -6.01%
O=C(NCc1ccc(OC(F)F)cc1)c1cnccn1 | 85.3% (active)
COc1ccc(-c2nnc(C(C)Nc3cccc4c3CCCC4)o2)cc1 (stereo not drawn) | 67.9% (active)
c1nc(NC2CCCCCC2)c2c3c(sc2n1)CCCC3 | 94.5% (active)
CC1CCc2nc(NC(=O)c3ccc([N+](=O)[O-])s3)sc2C1 (stereo not drawn) | 102% (active)
CC(=NNC(=O)c1cc(C)oc1C)c1ccc2c(c1)Nc1ccccc1S2 | 47.6%
O=c1ccn(CCOc2cc(Cl)cc(Cl)c2)c(Cl)c1 | 53.2% (active)
Cc1ccc(NS(=O)(=O)c2ccc(F)cc2[N+](=O)[O-])c(F)c1 | 50.2% (active)
Cc1cccc(CO[C@]2(C(=O)NCC3CCCO3)CC(OCc3ccc(F)cc3)[C@H](O)[C@H](O)C2)c1 (stereo partly drawn) | -13%
O=C(Cc1ccccc1)N1CCC(Cc2ccc(-c3ccccc3)cc2)CC1 | 72.6% (active)
c1ccc(OCc2noc(CN3CC[C@@H]4CCCC[C@H]4C3)n2)cc1 | 66.7% (active)
O=C1c2cccc3cccc(c23)N1S(=O)(=O)c1ccc(Cl)cc1 | -5.06%
O=C1c2cccc([N+](=O)[O-])c2C(=O)N1CNc1ccc(Cl)c(Cl)c1 | 45.5%
Cc1cccc(Nc2ccc(NCCNS(=O)(=O)c3ccc(F)cc3)nn2)n1 | 30.2%
CCCCOC(=O)c1ccc(Nc2ncnc3c2nnn3C)cc1 | 9.62%
COc1ccc(N=C(c2cc([N+](=O)[O-])cc([N+](=O)[O-])c2)n2ccnc2)cc1 | 92.1% (active)
N#Cc1c(NC(=O)CC2(CC(=O)O)CCCC2)sc2c1CCCC2 | inactive
NC(=O)CSc1ccc(-c2cccc(CN3CCOCC3)c2)cc1 | 54.4% (active)
CC(=O)c1cc(CN2CCOC(CCCc3ccccc3)C2)cs1 (stereo not drawn) | 28.9%

Structure (SMILES) | inhibition
FC(F)(F)c1ccc(Oc2ccc3c(C4CC4)noc3n2)cn1 | 92.3% (active)
OCCN=Cc1cn(-c2ccccc2)nc1-c1ccc(Cl)cc1 | 59.3% (active)
COc1cc2c(=O)[nH]c(-c3ccccn3)nc2cc1OC(F)F | 43.2%
CC(C)N1C(=O)c2ccccc2NS1(=O)=O | 72.9% (active)
CCOc1cc(C=Nn2c(C)csc2=NC(C)C)ccc1O | 18.4%
O=c1cc(-c2ccccc2)oc2cc(O)c(O)cc12 | 95.7% (active)
C=CCNC(=O)CSc1nnc(-c2cccs2)o1 | 99.4% (active)
OC(C#CCC(O)c1ccccc1)c1ccccc1 (stereo not drawn) | 101% (active)
CCCCc1ccc(N=Cc2c(C)c(C#N)c(=O)n(CCCC)c2O)cc1 | 4.37%
O=C1NC(=S)C(=Cc2ccc(-c3ccc(F)cc3)o2)S1 | 97.6% (active)
O=[N+]([O-])c1ccc(C2SCCS2)cc1 | -11.2%
Fc1ccc(CSCc2csc(-c3ccc(F)cc3)n2)cc1 | 38.6%
CCc1cnc(-c2cccc(O)c2)nc1 | 87.9% (active)
CCCc1cnc(Nc2nc(C(N)Cc3ccc(C(F)(F)F)cc3)cs2)nc1 (stereo not drawn) | 50.7% (active)
c1ccc(Sc2c(-c3ccccc3)nc3ncccn23)cc1 | inactive
CC1(C)OC(=O)C(=CNc2ccc3ccccc3c2)C(=O)O1 | 20.6%
C=CCNC(=O)Cn1c(-n2nc(C)cc2C)nc2c(c1=O)CCCC2 | 98% (active)
CC1CCN(Cc2ncc(-c3ccccc3)o2)C2CCCCC12 (stereo not drawn) | 72.5% (active)
Cc1ccc(C2=CCN(Cc3nc4ccsc4c(=O)[nH]3)CC2)cc1 | 94.7% (active)
CCCCNC(=O)CSc1nnc(-c2ccc(OCC)cc2)o1 | 81.2% (active)
Fc1ccc(Cn2ncc3c2CN(c2nc4ccccc4s2)C3)cc1 | 32.9%
Cc1cccc(CN2CCCC(C(=O)Nc3ccc(-c4cscn4)cc3)C2)c1 (stereo not drawn) | 88.8% (active)
Cc1sc(C(=O)N2CCOC(C(N)=O)C2)cc1-c1ccc(F)cc1 (stereo not drawn) | 5.13%
Cc1ccc(C)n1-c1ccsc1C(=O)NC1CCCC1 | 39.9%
NC(=S)COc1ccc(F)cc1 | 77.8% (active)

Structure (SMILES) | inhibition
Cc1oc(C)c(C(=O)NC(C)Cc2ccc(Cl)cc2)c1C (stereo not drawn) | 42.4%
COc1ccc(-c2cnc(CN(C)c3ccccc3F)o2)cc1 | 83.9% (active)
O=C(O)c1cccc2cccc(-c3cccc4cccc(C(=O)O)c34)c12 | 37%
N#CC(C#N)=NNc1ccc2c(c1)OCO2 | 45.5%
Oc1ccc(N=Nc2ccc3c(c2)OCO3)c2ccccc12 | -28.6%
CCCCCc1ccc(NC(=O)CCN2CCSC2=O)cc1 | 99% (active)
COC(=O)c1c(C)oc2ccc(OCC(=O)c3ccc(F)cc3)cc12 | 87.5% (active)
O=[N+]([O-])c1ccc(C=NN(c2ccccc2)c2ccccc2)o1 | 47.1%
CCc1ccc(S(=O)(=O)Nc2cccc(-c3nc4cccnc4s3)c2C)s1 | 62.5% (active)
CCCCOc1c(I)cc(CNCCN(C)C)cc1OCC | -1.94%
O=C(N/N=C(\CC(=O)c1cccs1)C(F)(F)F)c1cccc(Br)c1 | 103% (active)
C=CCNC(=S)Nc1ccc(Cl)cc1F | 35.1%
N#CC(C#N)=C1C=C2C=C(N3CCCCCC3)CCC2CC1 (stereo not drawn) | 73.5% (active)
Cc1nc2cc(NC(=O)CN(C)S(=O)(=O)c3ccc(F)cc3)ccc2o1 | 23.8%
Cc1ccc(CN(C)CC(=O)Nc2cc(Cl)ccc2C#N)cc1 | -19.5%
c1ccc2oc(-c3nnn(CC4CCCCO4)n3)cc2c1 (stereo not drawn) | 91% (active)
CCC(C)(C)NS(=O)(=O)c1ccc(Cl)c(Cl)c1 | 82.7% (active)
CC(C)(C)c1ccc(OCCCC(=O)NCc2cn[nH]c2)cc1 | 88% (active)
Cc1ccc(C)c(-c2csc(NC(=O)c3cccs3)n2)c1 | 42.1%
CCOc1ccc(NC(=O)C(C)Sc2nc(N)cc(N)n2)cc1 (stereo not drawn) | 86% (active)
Cc1ccc(NS(=O)(=O)N2CCCCC2)cc1Cl | 23.6%
CC(Oc1ccc2cc(Br)ccc2c1)C(=O)NC(N)=O (stereo not drawn) | 80.7% (active)
Cc1cc(C)c(C)c(S(=O)(=O)Nc2ccc(F)cc2)c1C | 31.6%
